BCR signal inh – inhibitors of chronic active B-cell receptor signaling. AID 493014. 0.05% of 340,000 active. ABC-DLBCL IkBa-CBG/CBR reporter, luminescence ratio, 4 h. Potency, µM (doses to about 46.1 µM), without a hit: top-dose activity change, negative = inhibition, most hits filed as inhibitors; active = well fitted inhibition curve with a large enough effect in the signal ratio, with a control signal flat, not every such curve was filed as active; inconclusive = small, poorly fitted or top-dose-only effect, or effect the other way, or a change in a side signal; the % refers to the signal ratio;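 note: potency is the fitted concentration of half-maximal effect; plate controls were basal doxycycline-induced cells for no effect and cells given 10 µM MG132 for full effect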
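Concentration-response series (up to 46 uM) were applied to TMD8 dual-reporter cells for 4 h at 37C with doxycycline. Green/red ratio, after filter-overlap correction, defined %Activity; red signal alone was normalised to basal cells and zero luminescence.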
LDHA block – blocks human lactate dehydrogenase A; P00338; purified LDHA, NADH/diaphorase-resazurin fluorescence; stronger effect = lower value; activity change, % (values are at about 110 or 230 µM); 0.15% of 480,000 active; in the data active = activity change below about -30%; inconclusive = mostly about -25% to -30%;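 note: plate controls were DMSO wells for no effect and wells without enzyme for full effect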
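Human LDH5 (2 nM) was incubated with 0.06 mM NADH and 0.2 mM pyruvate for 5 min at room temperature in Tris pH 7.4. Remaining NADH was coupled through diaphorase/resazurin, and resorufin fluorescence was read at 0 and 20 min.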
ClpP mod – qHTS Assay for Activators of ClpP; purified B. subtilis ClpP, FRET peptide cleavage, 20 min; Potency, µM (series often up to 57.5 µM), for the others: at the highest dose activity change, negative = active; 1.9% of 340,000 active; active = well fitted falling curve with a large enough effect; inconclusive = small, poorly fitted or top-dose-only effect; inactive = no such curve, though single readings can be large or run the other way; note: potency is the fitted concentration of half-maximal effect; the source files actives as falling curves though it sought activators and does not explain the sign; nearly all actives have a fitted effect of over 65% in size
Target sequence (P80244 whole entry, looked up): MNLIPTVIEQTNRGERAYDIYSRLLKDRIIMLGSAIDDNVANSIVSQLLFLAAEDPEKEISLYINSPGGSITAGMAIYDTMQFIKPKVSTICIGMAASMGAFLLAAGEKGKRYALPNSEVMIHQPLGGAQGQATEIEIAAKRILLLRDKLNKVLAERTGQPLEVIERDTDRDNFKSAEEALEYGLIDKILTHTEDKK
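FRET quenching reversal measured ClpP activation: 10 microg/mL B. subtilis ClpP at pH 8 with the FRET-FV decapeptide, read at 430 nm after 320 nm excitation. The 20-min minus 0-min signal was scaled between DMSO/no-enzyme wells and ADEP (5.8 microM final).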
KCNH2 3.1 block – inhibitors of human KCNH2 3.1 potassium channel isoform; U2OS KCNH2 3.1, thallium flux FluxOr; stronger effect = lower value; activity change, % (tested at about 1.8 µM); 0.95% of 340,000 active; AID 720553;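 active = maximum activity change below -70%; inconclusive = maximum activity change from -70% to -50%; inactive = maximum activity change above -50%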;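 note: thallium influx rate constant from kinetic fluorescence after stimulation buffer; % is set by controls: 0 for no effect and ±100 for the full control effect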
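We transduce U2OS cells with the mutant 3.1 virus, culture them overnight, load FluxOr with Red40 quencher for 45 min, then add stimulation buffer and read kinetically for 2 min to derive a normalized rate constant.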
ALOX12 inh – inhibitors of human 12S-lipoxygenase ALOX12. P18054. purified 12hLO, xylenol orange hydroperoxide absorbance. Potency, µM (titrated, usually from 108 µM), for the others: at the highest dose activity change, negative = inhibition, hits mostly inhibitors. 1.1% of 580,000 active. AID 1671190; active = well fitted inhibition curve with a large enough effect; inconclusive = small, poorly fitted or top-dose-only effect, or another doubt; inactive = no such curve, though single readings can be large or run the other way; note: potency is the fitted concentration of half-maximal effect; % is set by controls: 0 for no effect and ±100 for the full control effect
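Hydroperoxide product was detected by ferrous iron/xylenol orange as the 573 to 405 nm absorbance ratio. Arachidonic acid at 40 uM (final) was turned over for 30 min at room temperature by 150 nM human 12hLO, pH 7.0 Hepes buffer, after 15 min compound preincubation.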
KCNH2 WT inh – inhibitors of human wildtype KCNH2 potassium channel. Q12809. activity change, % at 1.84 µM. U2OS, BacMam KCNH2, thallium flux FluxOr; stronger effect = lower value. 0.37% of 340,000 active. AID 720551;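 active = maximum activity change below -70%; inconclusive = maximum activity change between -70% and -50%; inactive = maximum activity change above -50%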; note: % is set by controls: 0 for no effect and ±100 for the full control effect
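U2OS cells were transduced with wild-type KCNH2 virus (2.03 x 10^8 / mL) for 4 h at room temperature, then cultured overnight at 37 C. Thallium flux was read with FluxOr dye. Rate constants were normalized to DMSO controls.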
Active calls of the source: *; ? = inconclusive; . = not tested or not shown; [ ] = another dose, or the depositor's remark. Sampled rows, rich in hits. Any-hit rate of the full collection: about 3%.

SMILES	BCR signal inh	LDHA block	ClpP mod	KCNH2 3.1 block	ALOX12 inh	KCNH2 WT inh
CCCCC(=O)OCc1nc2ccccc2s1	4%	3	16µM*	-8	11%	-8
COC(=O)c1[nH]c2ccc(F)cc2c1NC(=O)CCN1CC(C)OC(C)C1 (stereo not given)	5%	-3	16µM*	11	0%	-3
Cc1cccc(C(=O)Nc2nnc(-c3ccc(C(C)(C)C)cc3)s2)c1	18%	-8	-24%	-89*	5%	-3
CCCCn1c(N)c(N(CC(C)C)C(=O)c2cc(-c3ccco3)nc3ccccc23)c(=O)[nH]c1=O	6%	-2	-13%	1	40µM*	-12
O=C(O)CCc1ccc(S(=O)(=O)NCCc2ccc(Cl)cc2)cc1	.	2	.	.	-27%	.
CCOC(=O)C1=C(COC(=O)c2ccccc2OC(F)F)NC(=O)NC1C (stereo not given)	-29%	-12	0%	-16	-20%	-13
O=C(COc1ccc(-c2nnc3n2CCCC3)cc1)Nc1ccc(Br)cc1	.	.	.	.	4%	.
CC(=O)Nc1ccc(S(=O)(=O)NC(CC(=O)N(C)Cc2ccccc2)C(C)C)cc1 (stereo not given)	-2%	-6	14µM*	0	-11%	-3
COc1ccc(C(=O)N[C@@H]2CCC[C@@H]2C(=O)NCCCOC(C)C)cn1	.	.	.	.	4%	.
CCOC(=O)c1sc2nc(CSc3ccccc3)nc(N3CCCN(C)CC3)c2c1C	-23%	-15	-9%	-16	5.6µM*	19
O=c1cc(-c2cccc(F)c2)[nH]c2ccccc12	21µM*	2	-13%	-71*	-21%	2
Cc1ccc(C)c(-n2c3nc(=O)[nH]c(=O)c-3cc3c(C)nn(-c4ccccc4)c32)c1	.	1	4%	.	-7%	.
CN(C)C(=O)c1ccc(-c2nc(N3CCOCC3)c3ccccc3n2)cc1	.	.	.	.	45µM*	.
Cc1ccc(CN(C)CC(=O)N(C)c2c(N)n(Cc3ccccc3)c(=O)[nH]c2=O)cc1	.	7	.	.	72%	.
S=c1[nH]nc(-c2cc3ccccc3o2)n1Cc1ccccc1	12%	-4	3.2µM*	-30	45µM*	2
CC(C)CCn1cnc2c1c(=O)n(Cc1ccc(C#N)cc1)c(=O)n2Cc1ccccc1	.	-1	.	.	?	.
N#CC1=C(N)OC2=C(C(=O)CC(c3ccccc3)C2)C1C1CCCCC1 (stereo not given)	.	14	.	.	?	.
O=C(Nc1ccccc1C(=O)NCc1ccccc1)c1ccccn1	.	5	.	.	-38%	.
Cc1noc(C)c1COc1ccccc1C(=O)NNC(=O)c1ccccc1	?	-1	-1%	9	-8%	-2
CC(=O)NC1(C)CCN(Cc2cnc(-c3ccccc3OCc3ccccc3)s2)CC1	.	.	.	.	8.9µM*	.
CC(C)c1ccc(C(=O)NC(=S)NCCCO)cc1	.	3	.	.	?	.
CCC(=O)N1CCc2cc(S(=O)(=O)NC(CC(C)C)C(=O)NCc3cccc(OC)c3)ccc21 (stereo not given)	.	-31*	0%	.	0%	.
CN(C)c1ccc(C=Nc2ccccc2)cc1	-3%	5	-4%	0	16%	-8
COc1cc(C(=O)OCc2ccc(C#N)cc2)cc(OC)c1OC	.	1	.	.	?	.
Fc1cccc(NC(=S)NNc2c3ccccc3nc3ccccc23)c1	?	-5	.	-23	40µM*	5
SMILES	BCR signal inh	LDHA block	ClpP mod	KCNH2 3.1 block	ALOX12 inh	KCNH2 WT inh
Cc1ccc(NC(=O)Cc2c[nH]c3ccccc23)cc1C	.	18	.	.	?	.
COc1ccccc1C(=O)N1CCn2c(nn(-c3ccc(Cl)cc3)c2=O)C1	.	.	.	.	13%[6.33 µM]	.
O=C(OCc1noc(-c2ccco2)n1)c1cc(Br)c[nH]1	.	3	.	.	25µM*	.
Nc1cc(S(=O)(=O)Nc2ccccc2Cl)ccc1N1CCCCC1	3%	-11	-5%	8	28µM*	2
c1ccc(-c2nn3c(Cn4nnc5ccccc54)nnc3s2)cc1	-2%	1	-8%	-19	14µM*	2
CC1=CC(C)(C)Nc2ccc(Cc3ccc4c(c3)C(C)=CC(C)(C)N4)cc21	6%	6	3%	-2	?	5
O=C(COC(=O)c1ccc(Cl)c(S(=O)(=O)N2CCCCCC2)c1)Nc1cc(F)ccc1F	.	-3	.	.	8%	.
CCCc1[nH]c(=O)c(C#N)c2c1COC(C)(C)C2	-17%	-3	25µM*	1	-11%	-32
OCC1(CCOc2ccccc2)CCN(Cc2ccccc2OC(F)F)CC1	4%	-1	.	-99*	-8%	5
COc1ccc2c(C)c(CCC(=O)NCCCO)c(=O)oc2c1	.	-4	.	.	-2%	.
N#Cc1c(NC2CCCCC2)nc(-c2ccco2)c2c1CCCC2	3%	-9	7.1µM*	-9	.	5
O=C1OC2(c3ccccc31)c1cc(I)c(O)c(I)c1Oc1c2cc(I)c(O)c1I	?	.	.	.	1.6µM*	.
COc1cccc(Nc2cc(CN3CCC(C)(NC(C)=O)CC3)cc(OC)c2)c1	.	.	.	.	40µM*	.
Nc1nccnc1C(=O)Nc1ccc2ccccc2n1	.	7	.	.	10µM*	.
CC(C)Cn1cc(C(=O)NCc2cccs2)c2c3ccccc3n(C)c2c1=O	1%	-2	10µM*	-13	-13%	48
Cc1nc2nc(NCc3ccc(Cl)cc3)[nH]n2c(=O)c1CCO	.	0	.	.	-6%	.
COc1ccc2cc(Br)ccc2c1CC(=O)NC1CC(C)(C)NC(C)(C)C1	-4%	-1	-1%	-3	?	-123*
COC(=O)[C@@H](NC(=O)Nc1ccc2oc(-c3cccnc3)nc2c1)C(C)C	.	5	.	.	-2%	.
Nc1ccc2nc(-c3ccccn3)[nH]c2c1	?	8	32µM*	-16	0%	4

Source: PubChem (National Center for Advancing Translational Sciences (NCATS))
